Hits are enriched below; roughly 13% of the tested compounds scored in any of these assays.
HADH2 inh – inhibitors of human HADH2 dehydrogenase; Q99714; recombinant HADH2, NADH fluorescence, beta-hydroxybutyryl-CoA; Potency, µM (top dose mostly 57.1 µM), actives largely listed as inhibitors; actives 3.4% (n = 73,000); AID 886; also: nearly all actives have a fitted effect of over 60% in size
Target sequence (Q99714 whole entry, looked up, one chain of several): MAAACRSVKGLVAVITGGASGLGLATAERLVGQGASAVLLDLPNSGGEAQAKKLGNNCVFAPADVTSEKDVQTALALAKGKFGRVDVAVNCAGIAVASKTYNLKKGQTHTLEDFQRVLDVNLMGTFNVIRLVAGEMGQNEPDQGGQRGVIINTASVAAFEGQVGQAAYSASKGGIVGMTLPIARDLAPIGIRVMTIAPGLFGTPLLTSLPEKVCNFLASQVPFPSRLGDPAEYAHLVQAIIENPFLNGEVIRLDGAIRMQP
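NADH fluorescence (ex 360/em 450 nm) read every 30 s for 4 min; activity taken as last-minus-first time point difference. Enzyme 20 nM, NAD+ 1 mM, beta-hydroxybutyryl-CoA 90 uM, pH 9.0 Tris buffer.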
A350 fluor – compounds fluorescent in Alexa 350 spectral region; max dye-equivalent concentration, M; Compound autofluorescence, 340/450 nm, Alexa 350 dye-equivalents; active compounds read high; actives 11% (n = 59,000); in the data active = max dye-equivalent concentration above about 10 nM; inconclusive = mostly about 1.1 nM to 9.6 nM
AID923 – qHTS Assay for Allosteric/Competitive Inhibitors of Caspase-1: Spectroscopic Profiling in AFC Spectral Region. compound fluorescence, AFC spectral region (405/520 nm). Potency, µM (highest dose often 57.5 µM), usual class: activators. actives 1.1% (n = 75,000). AID 923, 2007
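Compound autofluorescence profiled at 405 nm ex/520 nm em during kinetic caspase 1 run (50 nM enzyme, 5 uM Ac-WEHD-AFC, HEPES pH 7.5, 10 mM DTT). Titration up to 57 uM; baseline from regression intercept, normalized to AFC standard curve.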
4MU fluor – compound fluoresces in the 4-MU spectral region; compound autofluorescence, 340/450 nm, 4-MU equivalents; active compounds read high; AID 589; actives 11% (n = 59,000); max dye-equivalent concentration, M; in the data active = max dye-equivalent concentration above about 10 nM; inconclusive = mostly about 1.1 nM to 9.6 nM
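Compounds in 100 mM Tris, pH 8.0, incubated 15 min at room temperature, then fluorescence read at 340 nm excitation/450 nm emission. Signal converted to 4-MU dye-equivalent concentration using an on-plate six-point 4-MU standard curve.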
HSD17B inhib – inhibitors of human HSD17B10 dehydrogenase. AID 893. actives 7.6% (n = 75,000). recombinant HSD17B10, NADH fluorescence kinetic. Potency, µM (highest dose often 57.1 µM), actives largely listed as inhibitors. Q99714;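 also: the protocol describes HADH2 (HSD17B10) and not the HSD17B4 of the title; nearly all actives have a fitted effect of over 70% in size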
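Activity followed as NADH fluorescence increase (ex 360, em 450 nm) every 30 seconds for 4 min, using final 90 uM beta-hydroxybutyryl CoA and 1 mM NAD+. Recombinant His-tagged enzyme, 20 nM, pH 9.0 Tris buffer, 15 min compound preincubation.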
Of the large screens only hits and unclear results are named; the others gave an inactive call. Unless noted, calls follow the shape of the dose curve; as a rule, active = well fitted curve in the direction sought with a large enough effect; inconclusive = small, poorly fitted or top-dose-only effect, or another doubt; inactive = no such curve, though single readings can be large; an effect the other way counts as inactive or inconclusive.

S=c1nc(-c2nc(=S)[nH]c3c2CCCCCCCCCC3)c2c([nH]1)CCCCCCCCCC2	none
CCOC(=O)CSC1=Nc2ccccc2C2=NC(CC(=O)NCc3ccc4c(c3)OCO4)C(=O)N12 (stereo not drawn)	A350 fluor 1.1e-08M, 4MU fluor 1.1e-08M
COc1ccc(S(=O)(=O)C(C#N)c2nc3ccccc3nc2N2CCC(C)CC2)cc1 (stereo not drawn)	A350 fluor 2.7e-08M, 4MU fluor 2.3e-08M
CCOC(=O)c1c(NC(=O)c2ccc(-n3cnnn3)cc2)sc2c1CCCC2	A350 fluor 1.3e-08M, 4MU fluor 1.4e-08M
COc1ccc(/C=C/C2=NC(=C\N(C)C)/C(=O)O2)cc1	A350 fluor 2e-07M, 4MU fluor 2e-07M (no result: HADH2 inh, AID923, HSD17B inhib)
CCOC(=O)c1nn(-c2ccccc2)c(=O)c(C#N)c1C	A350 fluor 1e-08M, 4MU fluor 1.1e-08M
Cc1ccnc(NS(=O)(=O)c2ccc(N=CC3=C(O)CC(C)(C)CC3=O)cc2)n1	A350 fluor 1.2e-08M, 4MU fluor inconclusive
CN1CCN(S(=O)(=O)c2ccc(NC(=O)c3ccc(Br)s3)cc2)CC1	none
Cc1ccc2nc3c(c(N)c2c1)CCN3c1ccccc1	HADH2 inh 32µM, A350 fluor 5.9e-07M, 4MU fluor 7.4e-07M, HSD17B inhib 32µM
Cc1noc(C)c1-c1cc(N(C)Cc2ccco2)ncn1	HADH2 inh inconclusive, HSD17B inhib inconclusive
CCOC(=O)COc1cccc2c(=O)n(CC(=O)NCc3ccc4c(c3)OCO4)ccc12	none (no result: A350 fluor, 4MU fluor)
CCOC(=O)c1ccc(NC(=O)c2nn(CC)cc2Br)cc1	none
CC12CCC(=O)N1c1c(sc3nc(N4CCOCC4)c4c(c13)CCCC4)C(=O)N2 (stereo not drawn)	A350 fluor 5.8e-07M, 4MU fluor 4.8e-07M (no result: HADH2 inh, AID923, HSD17B inhib)
CN1CCCC2(CCN(S(=O)(=O)c3ccccc3)CC2)C1	none
O=C(CSc1ccc2nnc(-c3ccncc3)n2n1)NCC1CCCO1 (stereo not drawn)	HSD17B inhib inconclusive (no result: A350 fluor, 4MU fluor)
CNC1CC(N)[C@H](O)[C@@H](O[C@@H]2OC(CO)C3OC4(OC(C(N)CO)C(O)C(O)C4O)O[C@@H]3[C@H]2O)C1O (stereo partly drawn)	none (no result: HADH2 inh, A350 fluor, 4MU fluor)
Cc1ccc2cc(C)c(N3CCN(c4ccccn4)CC3)nc2c1	HADH2 inh inconclusive, A350 fluor inconclusive, 4MU fluor inconclusive, HSD17B inhib inconclusive
CCN(CC)C(=O)CSC1=Nc2ccccc2C2=NC(Cc3c[nH]c4ccccc34)C(=O)N12 (stereo not drawn)	none
Nc1nc2n(n1)C(c1ccc(F)cc1)CC(c1ccc(F)cc1)N2 (stereo not drawn)	A350 fluor 1.2e-07M, 4MU fluor 9.1e-08M (no result: HADH2 inh, AID923, HSD17B inhib)
CC(C)(C)CC(C)(C)c1ccc(OCCO)cc1	none (no result: A350 fluor, 4MU fluor)
CCC(=O)Nc1cc2nn(-c3ccc(OC)cc3)nc2cc1C	A350 fluor 1.9e-07M, 4MU fluor 2.3e-07M, HSD17B inhib 3.2µM
CCOC(=O)Cc1csc(SCC(=O)Nc2sc3c(c2C(N)=O)CCC3)n1	HADH2 inh inconclusive, HSD17B inhib inconclusive
O=[N+]([O-])c1ccc(C2=Nn3c(nnc3-c3ccc(Cl)cc3)SC2)o1	none
Cc1ccc(S(=O)(=O)NC(=O)NCc2ccccn2)cc1	A350 fluor inconclusive
Cc1cccc(S(=O)(=O)C(C#N)c2nc3ccccc3nc2N2CCOCC2)c1 (stereo not drawn)	A350 fluor 2.3e-08M, 4MU fluor 1.7e-08M
CCn1ncc(Br)c1C(=O)Nc1sc2c(c1C(N)=O)CCC2	A350 fluor 1.5e-07M, 4MU fluor 1.1e-07M, HSD17B inhib 3.2µM
CN(C)S(=O)(=O)Nc1ccc2c(c1)OCO2	none
COC(=O)[C@@H]1CC[C@H](C)[C@@H](c2ccc(C)cc2)N1C(=O)c1ccc(/C=N\O[C@@H]2O[C@H](COC(C)=O)[C@H](OC(C)=O)[C@H](OC(C)=O)[C@H]2OC(C)=O)cc1	none (no result: A350 fluor, 4MU fluor)
CCOC(=O)CCN1C(=O)[C@H]2[C@H]3[C@H](O)[C@H](O)C/C(=N/OCc4ccccc4)[C@H]3CC[C@@H]2C1=O	none (no result: A350 fluor, 4MU fluor)
CCCCC(=O)Nc1cc2nn(-c3ccc(OC)cc3)nc2cc1C	A350 fluor 2.4e-07M, 4MU fluor 3.2e-07M
CCOC(=O)c1nn(-c2ccccc2)c(C#N)c1NC(=O)c1nn(CC)cc1Br	HSD17B inhib 25µM
Nc1c(S(=O)(=O)c2cccc(Cl)c2)c2nc3ccccc3nc2n1/N=C/c1ccc(O)c(O)c1	HADH2 inh 25µM, HSD17B inhib inconclusive

Compound activity from PubChem BioAssay.
